{
  "source": "PubChem BioAssay AID1835",
  "about": "(Johns Hopkins Ion Channel Center, 2009)",
  "note": "Out of some 2,400 compounds screened, about 750 (31%) were called active. This is one part of the list. Unmarked numbers belong to inactive results.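 Rule for the calls: active = median signal gain over dofetilide-blocked control wells reaching their mean plus 3 SD, so readout 1 at least 0; inactive = the rest.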",
  "data": [
    {"molecular_target": "Voltage-gated inwardly rectifying potassium channel KCNH2 (Homo sapiens) (UniProt Q12809)", "sequence (Q12809 whole entry, looked up)": "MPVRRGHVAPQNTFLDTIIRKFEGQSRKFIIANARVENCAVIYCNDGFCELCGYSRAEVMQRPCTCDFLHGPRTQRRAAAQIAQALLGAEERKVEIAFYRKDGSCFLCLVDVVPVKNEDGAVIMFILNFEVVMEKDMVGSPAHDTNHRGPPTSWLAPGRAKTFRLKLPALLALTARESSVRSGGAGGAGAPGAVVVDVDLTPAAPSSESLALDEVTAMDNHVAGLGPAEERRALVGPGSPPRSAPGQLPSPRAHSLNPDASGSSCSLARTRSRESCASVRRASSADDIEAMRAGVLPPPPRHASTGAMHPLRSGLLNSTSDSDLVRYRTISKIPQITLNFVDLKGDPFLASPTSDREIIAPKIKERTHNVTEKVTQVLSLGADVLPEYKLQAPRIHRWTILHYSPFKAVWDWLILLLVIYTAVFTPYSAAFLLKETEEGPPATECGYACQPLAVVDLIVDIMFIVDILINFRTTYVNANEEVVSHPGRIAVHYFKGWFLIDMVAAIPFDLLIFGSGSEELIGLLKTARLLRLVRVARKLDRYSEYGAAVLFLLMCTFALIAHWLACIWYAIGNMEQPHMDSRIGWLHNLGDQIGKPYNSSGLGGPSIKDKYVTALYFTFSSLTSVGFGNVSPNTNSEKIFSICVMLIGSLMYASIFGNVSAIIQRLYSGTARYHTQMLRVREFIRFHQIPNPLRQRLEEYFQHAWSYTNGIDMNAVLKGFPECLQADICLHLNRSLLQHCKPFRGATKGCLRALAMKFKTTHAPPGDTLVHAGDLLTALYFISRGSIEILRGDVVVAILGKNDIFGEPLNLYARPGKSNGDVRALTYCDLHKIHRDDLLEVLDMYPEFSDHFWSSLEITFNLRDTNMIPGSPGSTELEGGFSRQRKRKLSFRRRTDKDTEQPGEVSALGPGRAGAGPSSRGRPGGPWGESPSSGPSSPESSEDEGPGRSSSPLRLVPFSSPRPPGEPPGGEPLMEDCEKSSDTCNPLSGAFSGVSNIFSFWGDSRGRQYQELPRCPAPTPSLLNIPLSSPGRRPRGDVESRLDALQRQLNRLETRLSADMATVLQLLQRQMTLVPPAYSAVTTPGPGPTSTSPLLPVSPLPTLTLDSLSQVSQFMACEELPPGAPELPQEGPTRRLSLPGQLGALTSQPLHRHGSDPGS", "assay": "modulators restoring hERG flux under dofetilide – cell-based, thallium flux, duplicate retest, dofetilide IC70, confirmation (AID 1835)", "settings": "hERG cell line, FluxOR thallium flux, dofetilide-blocked; at 10 µM; stronger effect = higher value", "values": [
      {"smiles": "Cn1ccnc1C(O)c1cccc(OCc2ccccc2)c1", "note": "(stereo unspecified)", "activity increase over dofetilide control, less the hit threshold": "-10%"},
      {"smiles": "O=c1[nH]c(C(Cl)(Cl)Cl)nc2ccc3ccccc3c12", "activity increase over dofetilide control, less the hit threshold": "4% (active)"},
      {"smiles": "O=C1NC(=S)/C(=C\\c2ccc(-c3ccccc3Cl)o2)S1", "activity increase over dofetilide control, less the hit threshold": "-23%"},
      {"smiles": "S=c1nc(-c2ccccc2)[nH]c2ccc(Br)cc12", "activity increase over dofetilide control, less the hit threshold": "95% (active)"},
      {"smiles": "COc1ccc(C(=O)NNC(=O)CSc2nnc(COc3ccccc3)n2C)cc1", "activity increase over dofetilide control, less the hit threshold": "-24%"},
      {"smiles": "Fc1cccc2sc(Nc3nnc(-c4ccco4)o3)nc12", "activity increase over dofetilide control, less the hit threshold": "3% (active)"},
      {"smiles": "COc1cccc(OCC(=O)NNC(=O)C(=O)Nc2ccc(OC)cc2OC)c1", "activity increase over dofetilide control, less the hit threshold": "39% (active)"},
      {"smiles": "COc1ccc(CCNC(=O)C2CCCN(S(C)(=O)=O)C2)cc1", "note": "(stereo unspecified)", "activity increase over dofetilide control, less the hit threshold": "-15%"},
      {"smiles": "COc1ccccc1NC(=S)N1CCCc2ccccc21", "activity increase over dofetilide control, less the hit threshold": "-16%"},
      {"smiles": "O=C(Nc1cccc(Br)c1)C1CCCC1", "activity increase over dofetilide control, less the hit threshold": "-11%"},
      {"smiles": "Cc1cccc2nc(-c3cccnc3)c(NCCC(C)C)n12", "activity increase over dofetilide control, less the hit threshold": "-70%"},
      {"smiles": "CCOC(=O)C1CCCN(C(=O)CN2C(=O)c3ccccc3C2=O)C1", "note": "(stereo unspecified)", "activity increase over dofetilide control, less the hit threshold": "-20%"},
      {"smiles": "O=C(NC(=S)Nc1ccccc1)c1cncc(C#Cc2ccccc2)c1", "activity increase over dofetilide control, less the hit threshold": "-8%"},
      {"smiles": "O=C(NCC1CCCCC1)c1cccnc1Cl", "activity increase over dofetilide control, less the hit threshold": "-14%"},
      {"smiles": "COc1cc(CCC(=O)NNC(=O)c2ccc(C)cc2)cc(OC)c1OC", "activity increase over dofetilide control, less the hit threshold": "-3%"},
      {"smiles": "O=C(N1CCOCC1)N1CCC(c2nc(-c3ccc(S(=O)(=O)N4CCOCC4)cc3)no2)CC1", "activity increase over dofetilide control, less the hit threshold": "-12%"},
      {"smiles": "COc1ccc(-c2c(C)c3ccc(OCC(C)=O)cc3oc2=O)cc1", "activity increase over dofetilide control, less the hit threshold": "-20%"},
      {"smiles": "CCOc1ccccc1NC(=S)NC(=O)c1ccco1", "activity increase over dofetilide control, less the hit threshold": "3% (active)"},
      {"smiles": "CC(C)C1Cc2c(sc3[nH]c(=S)n(Cc4ccccc4)c(=O)c23)CO1", "note": "(stereo unspecified)", "activity increase over dofetilide control, less the hit threshold": "16% (active)"},
      {"smiles": "CCC1=NN(C(=O)c2ccc(Cl)cc2)C(O)(c2ccc(C)cc2)C1", "note": "(stereo unspecified)", "activity increase over dofetilide control, less the hit threshold": "-14%"},
      {"smiles": "O=C(NC(=S)Nc1ccccc1N1CCCCC1)c1cccs1", "activity increase over dofetilide control, less the hit threshold": "11% (active)"},
      {"smiles": "C/C(=N\\Nc1cc(N2CCOCC2)ncn1)c1cccc([N+](=O)[O-])c1", "activity increase over dofetilide control, less the hit threshold": "-24%"},
      {"smiles": "Cc1csc(NC(=S)NC(=O)c2ccccc2)n1", "activity increase over dofetilide control, less the hit threshold": "10% (active)"},
      {"smiles": "CCn1c(=O)c(-[n+]2ccccc2)c(O)c2ccccc21", "activity increase over dofetilide control, less the hit threshold": "-15%"},
      {"smiles": "O=C(c1ccc(Cl)c(S(=O)(=O)N2CCCC2)c1)N1CCN(c2ccccc2F)CC1", "activity increase over dofetilide control, less the hit threshold": "-1%"},
      {"smiles": "Cc1cccc(C)c1NC(=O)Cn1cnc2c(=O)n(C)c(=O)n(C)c21", "activity increase over dofetilide control, less the hit threshold": "-17%"},
      {"smiles": "CC(=O)Nc1ccc2nc(NC(=O)c3ccc([N+](=O)[O-])o3)sc2c1", "activity increase over dofetilide control, less the hit threshold": "5% (active)"},
      {"smiles": "O=[N+]([O-])c1cc(F)c2cccnc2c1O", "activity increase over dofetilide control, less the hit threshold": "-6%"},
      {"smiles": "OC(CNCCc1ccc(C(F)(F)F)cc1)COc1cccc2ccccc12", "note": "(stereo unspecified)", "activity increase over dofetilide control, less the hit threshold": "-22%"},
      {"smiles": "CC1CCc2sc(-c3n[nH]c(=S)o3)cc2C1", "note": "(stereo unspecified)", "activity increase over dofetilide control, less the hit threshold": "9% (active)"},
      {"smiles": "O=C(CN1C(=O)S/C(=C\\c2cccs2)C1=O)Nc1ccc(C(=O)O)c(O)c1", "activity increase over dofetilide control, less the hit threshold": "12% (active)"},
      {"smiles": "CCOC(=O)c1c(O)c2ccccc2n(C)c1=O", "activity increase over dofetilide control, less the hit threshold": "5% (active)"},
      {"smiles": "CC(C)COc1ccc(-c2nn(-c3ccccc3)cc2C(=O)Nc2nccs2)cc1", "activity increase over dofetilide control, less the hit threshold": "20% (active)"},
      {"smiles": "O=c1c([N+](=O)[O-])c(N2CCCCC2)c2ccccc2n1-c1ccccc1", "activity increase over dofetilide control, less the hit threshold": "-18%"},
      {"smiles": "O=C(COC(=O)c1cc(Br)ccc1O)Nc1cccnc1Cl", "activity increase over dofetilide control, less the hit threshold": "-14%"},
      {"smiles": "S=c1nc(SCc2ccccc2)[nH]c2ccccc12", "activity increase over dofetilide control, less the hit threshold": "100% (active)"},
      {"smiles": "CSc1ccc(/C=N/NC(=O)c2cccs2)cc1", "activity increase over dofetilide control, less the hit threshold": "-17%"},
      {"smiles": "COc1ccccc1CNC(=O)CCCC(=O)n1ncc2cc(C)ccc21", "activity increase over dofetilide control, less the hit threshold": "-12%"},
      {"smiles": "O=C(Nc1nnc(-c2ccccc2)o1)c1ccc(Cl)cc1", "activity increase over dofetilide control, less the hit threshold": "-19%"},
      {"smiles": "c1ccc(-c2ccc(-c3ccncn3)cc2)cc1", "activity increase over dofetilide control, less the hit threshold": "-14%"},
      {"smiles": "COc1ccc(NC(=O)COC(=O)c2c(C)noc2C)c(OC)c1", "activity increase over dofetilide control, less the hit threshold": "-2%"},
      {"smiles": "CCOc1cccc(/C=N/NC(=O)c2ccc3c(c2)OCCO3)c1O", "activity increase over dofetilide control, less the hit threshold": "-10%"},
      {"smiles": "CCC(=O)Nc1ccc(N2CCOCC2)c(S(=O)(=O)Nc2ccc(OC)cc2)c1", "activity increase over dofetilide control, less the hit threshold": "-26%"},
      {"smiles": "COc1cc(C2c3c(n[nH]c3C)C(=O)N2c2ccc(C)cc2)ccc1O", "note": "(stereo unspecified)", "activity increase over dofetilide control, less the hit threshold": "-15%"},
      {"smiles": "C/C(=C\\C(=O)c1ccccc1)NNC(=O)c1ccc(Cl)cc1", "activity increase over dofetilide control, less the hit threshold": "3% (active)"},
      {"smiles": "CCCCOc1ccc(CC(=O)NCC(=O)O)cc1", "activity increase over dofetilide control, less the hit threshold": "-17%"},
      {"smiles": "O=C(CSc1nnc(NC(=O)c2ccc(S(=O)(=O)N3CCOCC3)cc2)s1)Nc1ccccc1C(F)(F)F", "activity increase over dofetilide control, less the hit threshold": "-13%"},
      {"smiles": "Cc1ccc2nc(SCC(=O)N3CCCCCC3)nc(=O)n2c1", "activity increase over dofetilide control, less the hit threshold": "-20%"},
      {"smiles": "O=C(COc1ccc2c3c(c(=O)oc2c1)CCC3)NCC1CCC(C(=O)O)CC1", "note": "(stereo unspecified)", "activity increase over dofetilide control, less the hit threshold": "-7%"},
      {"smiles": "CCCn1c(O)c(N=NC(=O)c2ccco2)c2ccccc21", "activity increase over dofetilide control, less the hit threshold": "17% (active)"},
      {"smiles": "CCOc1c(OC)ccc2c3c(c(=O)oc12)CCCC3", "activity increase over dofetilide control, less the hit threshold": "-20%"},
      {"smiles": "Cc1ccc(OC(=O)c2ccc(Br)o2)cc1", "activity increase over dofetilide control, less the hit threshold": "37% (active)"},
      {"smiles": "CCOc1ccc(NC(=O)CS(=O)CC(=O)NC2CCCc3ccccc32)cc1", "note": "(stereo unspecified)", "activity increase over dofetilide control, less the hit threshold": "-7%"},
      {"smiles": "O=C(NC(=S)Nc1ccccc1Cl)c1csnn1", "activity increase over dofetilide control, less the hit threshold": "79% (active)"},
      {"smiles": "COc1ccc(CCNS(=O)(=O)c2csc(C(N)=O)c2)cc1OC", "activity increase over dofetilide control, less the hit threshold": "-14%"},
      {"smiles": "COCC(=O)Nc1cc(C)cn(Cc2c(F)cccc2Cl)c1=O", "activity increase over dofetilide control, less the hit threshold": "-5%"},
      {"smiles": "Cc1ccc(C(=O)CC(=O)c2ccc(C)cc2O)cc1", "activity increase over dofetilide control, less the hit threshold": "-1%"},
      {"smiles": "CN(Cc1cccc(C(F)(F)F)c1)Cc1nc(-c2cnccn2)no1", "activity increase over dofetilide control, less the hit threshold": "-8%"},
      {"smiles": "COc1cc(C2NC(=O)NC(O)(C(F)(F)F)C2C(C)=O)cc(OC)c1OC", "note": "(stereo unspecified)", "activity increase over dofetilide control, less the hit threshold": "-17%"},
      {"smiles": "Cc1ccc(OCc2ccoc2C(=O)O)cc1C", "activity increase over dofetilide control, less the hit threshold": "11% (active)"},
      {"smiles": "Cc1cc(=O)[nH]c(SCC(=O)Nc2ccccc2C#N)c1C#N", "activity increase over dofetilide control, less the hit threshold": "-4%"},
      {"smiles": "Cc1ccccc1NP(=O)(c1ccccc1)c1nc2ccccc2s1", "note": "(stereo unspecified)", "activity increase over dofetilide control, less the hit threshold": "-8%"},
      {"smiles": "CCc1ccc(S(=O)(=O)NC(=S)NC2CCCCC2)cc1", "activity increase over dofetilide control, less the hit threshold": "35% (active)"},
      {"smiles": "CCOC(=O)C1CCCN(C(=S)NC(=O)/C=C/c2ccc(F)cc2)C1", "note": "(stereo unspecified)", "activity increase over dofetilide control, less the hit threshold": "-6%"},
      {"smiles": "COc1cc(CNn2nnnc2N)ccc1OCC(=O)NC(C)(C)C", "activity increase over dofetilide control, less the hit threshold": "-15%"},
      {"smiles": "Cc1csc(NC(=O)c2cn3ccccc3n2)n1", "activity increase over dofetilide control, less the hit threshold": "-12%"}
    ]}
  ]
}
